Source: PubChem BioAssay AID624138 (Broad Institute, 2012)
About 35 (0.2%) of roughly 17,000 compounds were called active.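 The calls were made as follows: active = compounds whose four printed spots each show fluorescence over background unusually high for their array block, chance value under 7%; inactive = the rest.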 For the sample, actives were picked, then their nearest neighbours and some compounds at random.

target: Signal transducer and activator of transcription 3 (Homo sapiens) (UniProt P40763); assay: STAT3 binders, primary screen, biochemical, small molecule microarray, single point, set 2 (AID 624138); settings: His-STAT3 binding, anti-His fluorescence
Sequence (P40763 whole entry, looked up): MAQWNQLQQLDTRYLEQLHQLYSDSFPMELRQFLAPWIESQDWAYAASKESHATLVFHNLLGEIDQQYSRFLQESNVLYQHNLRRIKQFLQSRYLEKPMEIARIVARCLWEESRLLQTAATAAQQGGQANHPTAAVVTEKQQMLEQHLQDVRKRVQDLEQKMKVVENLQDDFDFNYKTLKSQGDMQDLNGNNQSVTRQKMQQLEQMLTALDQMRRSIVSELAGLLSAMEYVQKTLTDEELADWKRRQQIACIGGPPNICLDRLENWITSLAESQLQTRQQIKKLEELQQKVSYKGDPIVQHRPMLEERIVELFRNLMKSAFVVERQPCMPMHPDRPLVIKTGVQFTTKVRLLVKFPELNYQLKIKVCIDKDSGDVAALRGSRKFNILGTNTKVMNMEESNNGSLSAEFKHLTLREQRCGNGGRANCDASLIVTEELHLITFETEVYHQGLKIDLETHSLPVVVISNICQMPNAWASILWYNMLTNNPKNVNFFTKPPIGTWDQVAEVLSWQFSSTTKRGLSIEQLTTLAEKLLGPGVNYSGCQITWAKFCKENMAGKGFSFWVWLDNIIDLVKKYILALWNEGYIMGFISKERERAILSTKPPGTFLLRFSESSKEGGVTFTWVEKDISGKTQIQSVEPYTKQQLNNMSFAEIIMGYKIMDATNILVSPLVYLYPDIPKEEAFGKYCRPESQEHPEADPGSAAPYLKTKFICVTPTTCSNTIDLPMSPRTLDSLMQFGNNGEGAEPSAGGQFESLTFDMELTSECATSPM

outcome, inactive:
C[C@@H]1CN([C@@H](C)CO)C(=O)Cc2cc(NS(C)(=O)=O)ccc2O[C@@H]1CN(C)Cc1ccc2c(c1)OCO2, C[C@H](CO)N1C[C@H](C)[C@H](CN(C)C(=O)Nc2ccccc2)Oc2ccc(NC(=O)CCN3CCOCC3)cc2CC1=O, CC(C)NC(=O)Nc1ccc2c(c1)C(=O)N([C@H](C)CO)C[C@H](C)[C@@H](CN(C)C(=O)CCCN(C)C)OCCCC[C@@H](C)O2, Cc1ccc(C(=O)C2C(=O)C(=O)N(Cc3cccnc3)C2c2ccc(Cl)c(Cl)c2)o1 (configuration not stated), CCO[C@@H]1OC(C(=O)N2CCOCC2)=C[C@H](C)[C@H]1CCCO, C[C@H]1CN([C@@H](C)CO)C(=O)Cc2cc(NC(=O)Nc3cccc4ccccc34)ccc2O[C@H]1CN(C)CC1CC1, C[C@@H]1CCCCO[C@@H](CN(C)C(=O)NC2CCCCC2)[C@H](C)CN([C@H](C)CO)C(=O)c2cc(NS(=O)(=O)c3ccc(Cl)cc3)ccc2O1, COc1cccc(-c2cc(C(F)(F)F)n3nc(C(=O)NCc4ccccn4)cc3n2)c1, CC(C)NC(=O)Nc1ccc2c(c1)C(=O)N([C@H](C)CO)C[C@H](C)[C@H](CN(C)Cc1ccc(C(=O)O)cc1)OCCCC[C@@H](C)O2, C[C@@H]1CN([C@H](C)CO)C(=O)c2cc(NC(=O)Nc3ccccc3)ccc2O[C@@H](C)CCCCO[C@@H]1CN(C)Cc1ccncc1, CCOC(=O)c1sc(NC(=S)Nc2ccc3c(c2)OCCO3)c(C(=O)OCC)c1C, C[C@H]1CCCCO[C@@H](CN(C)C(=O)c2ccccc2)[C@@H](C)CN([C@@H](C)CO)C(=O)c2cc(NS(=O)(=O)c3cccs3)ccc2O1, COc1cc(O)cc(C)c1C(=O)OC1C(CO)OC(n2ccc(=O)[nH]c2=O)C1OC(C)=O (configuration not stated), COC(=O)c1c(NC(=O)c2cc(-c3ccccn3)nc3ccc(Br)cc23)sc(C(=O)N(C)C)c1C, COc1ccc(S(=O)(=O)N2CCN(c3ccccn3)CC2)cc1N(C)S(=O)(=O)c1ccccc1, COc1ccc(-c2cnc3c(-c4ccsc4)cnn3c2)cc1, C[C@@H]1CCCCO[C@@H](CN(C)Cc2ccc(Cl)c(Cl)c2)[C@@H](C)CN([C@@H](C)CO)C(=O)c2cc(NS(C)(=O)=O)ccc2O1, OCc1nc2ccccc2n1CCOc1cccc(Cl)c1, C[C@@H]1CCCCO[C@H](CN(C)C(=O)Nc2cccc3ccccc23)[C@@H](C)CN([C@H](C)CO)C(=O)c2cc(NS(=O)(=O)c3cccs3)ccc2O1, CC(C)(C)[C@H]1C=C(C(=O)NCc2ccccc2)O[C@@H](OCc2ccc(CO)cc2)C1, C[C@H](CO)N1C[C@H](C)[C@@H](CN(C)S(=O)(=O)c2cn(C)cn2)Oc2ccc(NS(=O)(=O)c3cn(C)cn3)cc2C1=O, C[C@@H]1CN([C@H](C)CO)C(=O)c2cccc(NC(=O)c3ccncc3)c2O[C@@H]1CN(C)S(=O)(=O)c1cn(C)cn1, C[C@@H]1CCCCO[C@@H](CN(C)C(=O)Cc2ccccc2)[C@H](C)CN([C@@H](C)CO)C(=O)c2cc(NC(=O)Nc3ccc(F)cc3)ccc2O1, C[C@@H]1CC[C@]2(C(=O)O)CC[C@]3(C)C(=CCC4[C@@]5(C)CC[C@H](O)[C@](C)(C(=O)O)C5CC[C@]43C)C2[C@]1(C)O (some centres not stated), C[C@H]1CN([C@@H](C)CO)C(=O)Cc2cc(NC(=O)C3CC3)ccc2O[C@@H]1CN(C)S(=O)(=O)c1cccs1, O=C(c1cc2ccccc2oc1=O)N(Cc1ccc(F)cc1)Cc1ccco1, C[C@H](CO)N1C[C@H](C)[C@@H](CN(C)S(=O)(=O)c2cccs2)Oc2ccc(NC(=O)Nc3cccc4ccccc34)cc2CC1=O, Cc1ccc(N(C(=O)COc2ccccc2[N+](=O)[O-])C2C=CS(=O)(=O)C2)cc1 (configuration not stated), C[C@@H]1CN([C@H](C)CO)C(=O)CCCn2cc(nn2)CO[C@H]1CN(C)S(=O)(=O)c1ccc(Oc2ccccc2)nc1, CC(C)C(NS(=O)(=O)c1ccc(-c2ccc(Br)cc2)cc1)C(=O)O (configuration not stated), NC(=O)CSc1nnc(-c2ccccc2F)n1-c1ccccc1, Cc1noc(C)c1NC(=O)N(C)C[C@@H]1OCCCC[C@@H](C)Oc2ccc(NC(=O)C3CCCCC3)cc2C(=O)N([C@H](C)CO)C[C@@H]1C, CC[C@@H]1Cc2cc(O)ccc2C2=C1c1ccc(O)cc1C[C@H]2CC, CC1(C)CC[C@@]2(C(=O)O)C(C1)C1=CCC3[C@@]4(C)CC[C@H](O)C(C)(C)C4CC[C@@]3(C)[C@]1(C)C[C@H]2O (some centres not stated), CCOC(=O)c1c(CN2CCOCC2)nc2c3ccccc3ccn12, Cc1ccc(Cn2c(NCc3nc4ccccc4n3C)nc3ccccc32)cc1, Cc1ccc(NC(=O)CSc2ncn[nH]2)c(C)c1, CC(Oc1ccccc1)C(=O)N[C@@H]1C(=O)N2[C@@H]1SC(C)(C)[C@@H]2C(=O)O (some centres not stated), O=C(CCc1nc(-c2ccccc2Cl)no1)Nc1ccc(Cl)c(Cl)c1, CC(C)(O)C(O)COc1c2occc2cc2ccc(=O)oc12 (configuration not stated), CCOC(=O)c1ccc(COC(=O)c2cc(=O)[nH]c3ccccc23)o1, C[C@H](CO)N1C[C@H](C)[C@@H](CN(C)S(=O)(=O)c2ccc(Cl)cc2)Oc2ccc(NS(=O)(=O)c3cccs3)cc2CC1=O, C[C@@H]1CN([C@H](C)CO)C(=O)c2cc(NC(=O)Nc3ccccc3)ccc2O[C@@H]1CN(C)Cc1ccc(Cl)c(Cl)c1, C[C@@H]1CN([C@H](C)CO)C(=O)c2cc(NC(=O)Nc3ccccc3)ccc2O[C@@H](C)CCCCO[C@@H]1CN(C)S(=O)(=O)c1ccc(F)cc1, C=C1CCC(C)C(C)(CCC2=CC(OC)OC2=O)C/C=C\C=C\1C(=O)O (configuration not stated), O=C(Nc1cccc(OCC(=O)N2CCOCC2)c1)C1CCCCC1, COc1c(Br)cc2c(cc(C)n2-c2ccccc2)c1OCC(O)CNC(C)C (configuration not stated), Cn1c(Cc2csc(N)n2)nnc1SC/C=C/c1ccccc1, O=C(O)CCC(=O)Nc1ccc(-c2nc3ccccc3o2)cc1, CC(C)NC(=O)N(C)C[C@H]1OCCCC[C@@H](C)Oc2ccc(NC(=O)Nc3cccc4ccccc34)cc2C(=O)N([C@H](C)CO)C[C@@H]1C, C[C@@H]1CN([C@H](C)CO)C(=O)c2cc(NC(=O)Nc3ccc4c(c3)OCO4)ccc2O[C@@H]1CN(C)Cc1ccc(C(F)(F)F)cc1, C[C@@H]1CN([C@@H](C)CO)C(=O)c2cc(NC(=O)Nc3ccc4c(c3)OCO4)ccc2O[C@@H]1CN(C)C(=O)Nc1ccc2c(c1)OCO2, C=CCNC(=O)[C@H]1[C@@H]2C(=O)O[C@@H](c3ccccc3)[C@@H](c3ccccc3)N2[C@@H](c2ccccc2OCCO)[C@]12C(=O)N(C(=O)OCCOC)c1ccc(C#Cc3ccc(OC)cc3)cc12, CCCN(C)C[C@@H]1Oc2ncc(C#Cc3ccccc3)cc2C(=O)N([C@H](C)CO)C[C@@H]1C, C[C@@H]1CN([C@H](C)CO)C(=O)c2cccc(NS(=O)(=O)c3cn(C)cn3)c2O[C@@H]1CN(C)Cc1ccc(C(F)(F)F)cc1, CN(C)c1nc(Nc2nc3ccccc3[nH]2)nc(N(C)C)n1, COc1ccc(NC(=O)Nc2nn(Cc3ccc(Cl)cc3Cl)cc2Br)cc1OC, C[C@@H]1CN([C@H](C)CO)C(=O)Cc2cc(NC(=O)CCCN(C)C)ccc2O[C@@H]1CN(C)S(=O)(=O)c1cccs1, CNC[C@@H]1Oc2c(NC(=O)Nc3ccccc3)cccc2C(=O)N([C@@H](C)CO)C[C@@H]1C, COc1ccc(S(=O)(=O)Nc2ccc3c(c2)C(=O)N([C@H](C)CO)C[C@H](C)[C@@H](CN(C)S(C)(=O)=O)OCCCC[C@@H](C)O3)cc1, C[C@@H]1CN([C@@H](C)CO)C(=O)CCCn2nncc2CO[C@@H]1CN(C)Cc1ccccc1, C[C@@H]1CN([C@H](C)CO)C(=O)c2cc(NS(=O)(=O)c3ccccc3)ccc2O[C@@H](C)CCCCO[C@@H]1CN(C)C(=O)CCC(F)(F)F, C[C@@H]1CCCCO[C@@H](CN(C)Cc2ccncc2)[C@@H](C)CN([C@@H](C)CO)C(=O)c2cc(NC(=O)Nc3ccc(F)cc3)ccc2O1, C[C@H]1CN([C@@H](C)CO)C(=O)c2cc(NC(=O)Nc3ccccc3)ccc2O[C@@H]1CN(C)C(=O)Nc1ccccc1, C[C@@H]1CCCCO[C@@H](CN(C)Cc2ccccc2)[C@H](C)CN([C@H](C)CO)C(=O)c2cc(NS(=O)(=O)c3cccs3)ccc2O1, COc1ccc(NC(=O)Nc2ccc3c(c2)C(=O)N([C@@H](C)CO)C[C@@H](C)[C@H](CN(C)S(=O)(=O)c2cccs2)O3)cc1, Cc1ccc(NC(=O)C(C)N(c2ccc(Cl)cc2)S(C)(=O)=O)c(C)c1 (configuration not stated)
